For 58 compounds, survival results are on record in PubChem BioAssay AID463173 (ICCB-Longwood Screening Facility, Harvard Medical School, 2010).

SMILES strings stand for the structures. Screen size: about 52,000 compounds; about 4,300 (8.3%) were called active. Rule as the data show it: active = survival mostly below about 52% (no sharp cut-off); inactive = mostly above about 56%. Only a selection was taken, and actives are over-represented in it overall.

The test relates to DeltatarO mutant. In words: S. aureus survival, RN4220 and DeltatarO strains – OD600, teichoic acid synthesis inhibitors, primary screen (AID 463173). The settings on record: S. aureus RN4220 wild type/DeltatarO growth, OD600, 18 h, hits give low values, screened at 18.75 µg/mL (by protocol).
Take `Cc1ccc(OCCCC(=O)Nc2sc3c(c2C(N)=O)CCC(C)C3)cc1` (stereo not drawn): the survival is 159% (inactive).
Next, `COc1ccccc1N1CCN(C(=O)CSc2nc3ccccc3nc2Cc2ccc(F)cc2)CC1`: 95% (inactive); `Cc1csc2nc(COC(=O)c3cccc(NC(=O)COc4ccccc4Cl)c3)cc(=O)n12`: 88% (inactive); `COc1ccc(CNC(=O)c2oc3c(c2C)-c2nn(Cc4ccccc4Cl)cc2CC3)cc1`: 89% (inactive).
As to `Cc1nc2nc(NC(=O)c3cccc(Cl)c3)[nH]n2c(=O)c1Cc1ccccc1`, the survival is 111% (inactive).
For `N#Cc1ccccc1CSc1nnc(-c2ccccc2)o1`, the survival was 61% (inactive).
Next, `Cc1ccc(Cn2c(CNC(=O)Cc3cccc([N+](=O)[O-])c3)nc3cccnc32)cc1`: 70% (inactive); `COc1ccc(CNC(=O)c2cc3c(=O)n(Cc4ccco4)ccc3nc2C)c(OC)c1`: 67% (inactive).
Next, `N=c1n(CCN2CCCCC2)c2ccccc2n1CC(O)COc1ccc(Cl)cc1Cl` (stereo not drawn): -16% (active).
Next, `Cc1ccc(-c2cc3nccc(-c4cc([N+](=O)[O-])ccc4O)n3n2)cc1`: 29% (active); `Cc1ccc(C(C)C)c(OCC(=O)Nc2ccc(O)c(-c3nc4cc(Cl)ccc4o3)c2)c1`: 73% (inactive); `Cc1ccc(Cl)cc1N1CCN(C(=O)C2CCN(Cc3nc(-c4cccc(Cl)c4)oc3C)CC2)CC1`: -8% (active).
With `Cc1ccccc1-c1noc(-c2ccc(NCc3cccnc3)c([N+](=O)[O-])c2)n1`, the survival was 98% (inactive).
As for `COc1ccc(-c2nc3cc(C(C)C)ccc3o2)cc1NC(=O)COc1ccc(C)cc1C`, the figure is 37% (active); as for `CCC(CC)C(=O)Nc1cc(-c2ccccc2F)nn1-c1ccccc1`, 76% (inactive); as for `CCOc1ccc(OCC)c(Nc2nc3ccc(C(=O)c4ccccc4)cc3n3cnnc23)c1`, 77% (inactive).
For `Cc1ccc(NC(=O)C2CCCN2S(=O)(=O)c2cccc3nsnc23)c(C)c1` (stereo not drawn), the survival is 78% (inactive).
Take `COc1ccc(CNC(=O)C2CCN(c3nc4ccccc4[nH]3)CC2)cc1OC`: the survival is 55% (inactive).
In the case of `Cc1ccc2oc(C(=O)Nc3ccc(S(=O)(=O)Nc4onc(C)c4C)cc3)cc(=O)c2c1`, the survival is 71% (inactive).
On to `CC(C)Sc1ncc(Cl)c(C(=O)Nc2ccc(S(=O)(=O)N(C)c3ccccc3)cc2)n1`, for which the survival is 55% (inactive).
For `Cc1nc2ccn(Cc3ccco3)c(=O)c2cc1C(=O)NCc1ccccc1`, the survival was 79% (inactive).
Next, `COc1ccc(OC)c(NC(=O)Cn2cc(C(=O)c3cccs3)c3ccccc32)c1`: 50% (inactive).
With `O=C(NCc1ccc(F)cc1)C1CCN(c2ncnc3c2nc2n3CCCCC2)CC1`, the survival is 86% (inactive).
For `COc1ccc(N(C)C(=O)c2cc3c(s2)-c2ccccc2OC3)cc1`, the survival is -2% (active).
As for `Cc1ccc(C(=O)N2CCn3c4c(c5cc(C)ccc53)CCCC42)cc1` (stereo not drawn), the figure is -1% (active); as for `COc1ccc(C(C)=O)cc1CSc1nc(NCc2ccccc2)c2ccccc2n1`, 89% (inactive); as for `COc1ccc(Br)c2c1-c1nc(NC(=O)c3ccc(F)cc3)sc1C2`, 67% (inactive).
As for `Cc1cccc(OCC(=O)N(Cc2cccs2)c2ccc(Cl)cc2)c1C`, the figure is 61% (inactive); as for `O=C(CCCc1ccccc1)NC1CC(=O)N(c2cccc(F)c2)C1` (stereo not drawn), 120% (inactive); as for `CCc1ccc(N2C(=O)C3C(C(=O)OC)=NN(C(C)=O)C3C2=O)cc1` (stereo not drawn), 75% (inactive).
Next, `CCOC(=O)c1noc2nc(C)n(CC(=O)Nc3cc(Cl)ccc3OC)c(=O)c12`: 109% (inactive).
As for `O=S(=O)(c1ccccc1)n1nc(-c2ccc(Cl)cc2)nc1NCc1ccc(F)cc1`, the survival was 53% (inactive).
Regarding `N#CC(C#N)=Cc1cn(-c2ccccc2)nc1-c1ccccc1`, the survival is 68% (inactive).
For `Cc1noc(Cn2c(=O)c3cc4c(cc3n(CC(=O)Nc3ccccc3F)c2=O)OCO4)n1`, the survival is 77% (inactive).
As to `CCOCCCNC(=O)c1ccc(-n2c(-c3ccccc3)cc3c2CCCCC3)cc1`, the survival was 49% (inactive).
For the compound `COc1ccc(NC(=O)CN(c2cc(C)cc(C)c2)S(=O)(=O)c2c(C)noc2C)cc1Cl`, the survival is 91% (inactive).
As for `CCN1CCN(c2c(S(=O)(=O)c3ccccc3)cnc3ccc(Cl)cc23)CC1`, the figure is 124% (inactive); as for `CCc1ccc(NC(=O)CC2C(=O)N(c3ccc(C)cc3)C(=O)N2CCc2ccncc2)cc1` (stereo not drawn), 81% (inactive); as for `C=CCNC(=O)c1cc2sccc2n1Cc1ccccc1`, 85% (inactive).
For `CCN1C(=O)C(Cc2nc3ccccc3c(=O)n2-c2cccc(C)c2)c2ccccc21` (stereo not drawn), the survival is 50% (inactive).
Next, `CN(C)c1ccc(/C=C/c2nc(-c3ccccc3O)n(-c3ccccc3)n2)cc1`: 42% (active); `CC(Sc1nnc2c(n1)[nH]c1ccccc12)C(=O)NC1CC1` (stereo not drawn): 60% (inactive).
Next, `CCOc1ccc(CNC(=O)CCCn2c(=O)c3cccn3c3ccc(F)cc32)cc1`: 41% (active).
As for `CCc1cccc(C)c1NC(=O)CCCn1nc(C)c2sc3ccccc3c2c1=O`, the figure is 86% (inactive).
Turning to `COc1ccc(-c2noc(-c3ccc(NC4CCCC4)c([N+](=O)[O-])c3)n2)cc1OC`, the survival was 55% (inactive).
`Cc1ccc(CNC(=O)Cn2c(=O)n(-c3ccc(C)c(F)c3)c(=O)c3sc4ccccc4c32)cc1`: the survival is 75% (inactive).
As for `COc1cccc2c1Oc1ncccc1N(C(=O)CCC(=O)NCc1ccc(OC(C)C)cc1)C2`, the figure is 83% (inactive); as for `Cc1cccc(NS(=O)(=O)c2ccc3nc(-c4ccccc4)[nH]c3c2)c1C`, 109% (inactive).
Take `Cc1nnc(NC(=O)c2nc(S(=O)(=O)Cc3ccccc3)ncc2Cl)s1`: the survival was 48% (active).
Next, `COc1cccc(C(=O)Nc2ccc(-c3cc(C(F)(F)F)nn3-c3ccccc3)cc2)c1`: 46% (inactive); `Cc1cc(F)ccc1S(=O)(=O)NCC(c1ccco1)S(=O)(=O)c1cccs1` (stereo not drawn): 118% (inactive).
`COC(=O)c1ccc(Cn2c(SCC(=O)N(C)c3ccccc3)nc3ccccc32)cc1`: the survival was 60% (inactive).
As for `Cc1ccc(C(=O)Nc2ccc(C(=O)OCc3cc(=O)n4ccsc4n3)cc2)cc1`, the figure is 72% (inactive); as for `CCCCn1nc(CC(=O)O)c2ccccc2c1=O`, 83% (inactive).
Take `CCCSc1ncc(Cl)c(C(=O)N2CCN(c3cccc(Cl)c3)CC2)n1`: the survival was 40% (active).
As for `COc1cccc(NC(=O)N(Cc2c[nH]c3ccccc23)C2CCCCC2)c1`, the figure is 65% (inactive).
As for `COc1ccc(NC(=O)CCS(=O)(=O)c2ccc3nc(C)sc3c2)cc1Cl`, the figure is 44% (inactive); as for `O=C(CN1C(=O)CCn2nc(-c3ccccc3)cc21)NCc1ccccc1`, 106% (inactive).
